Measurements as given in PubChem BioAssay (NCATS).
Unmarked numbers belong to inactive results. Records with an inconclusive call do not appear. Activity calls are given as the source filed them. Calls come from the whole dose curve; as a rule, active = well fitted curve in the direction sought with a large enough effect; inconclusive = small, poorly fitted or top-dose-only effect, or another doubt; inactive = no such curve, though single readings can be large; an effect the other way counts as inactive or inconclusive.

target: Cytochrome P450 3A4 (Homo sapiens) (UniProt P08684); test: qHTS Assay for Inhibitors and Substrates of Cytochrome P450 3A4 (AID 884); conditions: recombinant CYP3A4, Luciferin-PPXE luminescence; series mostly up to 57.1 µM; activity change, negative = inhibition: at the top concentration; note: nearly all actives have a fitted effect of over 50% in size; note: potency is the fitted concentration of half-maximal effect; for activity change, negative = inhibition: % is set by controls: 0 for no effect and ±100 for the full control effect
Summary of the method: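 20 nM human CYP3A4 with 25 uM Luciferin-PPXE (at KM) in 200 mM KPO4, preincubated 10 min with compound; NADPH regeneration started a 60 min RT reaction. Luciferin detected by luminescence, normalized to 57 uM ketoconazole as full inhibition.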

Chain of Cytochrome P450 3A4 (Homo sapiens) (P08684 whole entry, looked up): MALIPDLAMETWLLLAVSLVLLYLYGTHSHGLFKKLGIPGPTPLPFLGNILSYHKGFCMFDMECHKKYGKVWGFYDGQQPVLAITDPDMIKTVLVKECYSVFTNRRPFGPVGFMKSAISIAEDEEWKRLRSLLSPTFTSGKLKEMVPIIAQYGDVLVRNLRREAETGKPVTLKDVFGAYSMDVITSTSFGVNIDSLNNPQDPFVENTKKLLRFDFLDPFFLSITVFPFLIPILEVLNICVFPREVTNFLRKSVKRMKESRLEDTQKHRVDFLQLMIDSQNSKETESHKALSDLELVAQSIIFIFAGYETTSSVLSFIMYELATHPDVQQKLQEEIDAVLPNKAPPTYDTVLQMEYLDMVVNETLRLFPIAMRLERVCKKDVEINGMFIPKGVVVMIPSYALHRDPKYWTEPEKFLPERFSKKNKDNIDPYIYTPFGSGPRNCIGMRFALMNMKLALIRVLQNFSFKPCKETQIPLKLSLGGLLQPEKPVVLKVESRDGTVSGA

SMILES	activity change, negative = inhibition [%]	Potency
Cc1cc(O)c(C)c(O)c1C(=O)O	-25.3	
CC1O[C@@H](O[C@@H]2C(O)C[C@H](O[C@@H]3C(O)C[C@@H](OC4CC[C@@]5(C)C6CC[C@]7(C)C(C8=CC(=O)OC8)CC[C@@]7(O)C6CC[C@@H]5C4)OC3C)OC2C)CC(O)[C@H]1O (stereo not given in full)	-4.05	
O=C(O)C(S)[C@@H](S)C(=O)O (stereo not given in full)	-28.8	
Nc1nc2c(ncn2C2CC(O)C(CO)O2)c(=O)[nH]1 (stereo not given)	-1.28	
CN(N=O)C(=O)N[C@H]1C(O)C(O)C(CO)O[C@@H]1O (stereo not given in full)	-4.77	
CC1/C=C/C=C/C=C/C=C/C=C/C=C/C=C/C(OC2OC(C)C(O)C(N)C2O)CC2O[C@@](O)(CC(O)CC(O)C(O)CCC(O)CC(O)CC(=O)OC(C)[C@H](C)C1O)CC(O)C2C(=O)O (stereo not given in full)	-24.7	
CC1c2cccc(O)c2C(O)=C2C(=O)[C@]3(O)C(O)=C(C(N)=O)C(=O)C(N(C)C)C3C(O)C21 (stereo not given in full)	-5.65	
COc1cc(C(C)=O)cc(OC)c1O	-10.1	
CC(=O)OC(C)(C)C1Cc2cc3ccc(=O)oc3cc2O1 (stereo not given)	-7.26	
NC(=O)c1ccc[n+]([C@@H]2OC(COP(=O)([O-])OP(=O)(O)OCC3OC(n4cnc5c(N)ncnc54)C(O)C3O)C(O)C2O)c1 (stereo not given in full)	-3.03	
C[C@]12CCC(=O)C=C1CCC1C2C(O)C[C@]2(C)C1CC[C@]2(O)C(=O)COC(=O)CCC(=O)O (stereo not given in full)	-4.72	
NC1C(O)OC(CO)[C@@H](O)[C@@H]1O[C@H]1O[C@@H](C(=O)O)C(O)C(O)C1O (stereo not given in full)	-2.83	
CC(CCC(=O)O)C1CCC2C3C(=O)CC4CC(=O)CC[C@@]4(C)C3CC(=O)[C@]12C (stereo not given in full)	-12.3	
Cc1onc(-c2c(Cl)cccc2Cl)c1C(=O)NC1C(=O)N2C1SC(C)(C)C2C(=O)O (stereo not given)	-13.3	
C=C1C(=O)C23C(O)C1CCC2[C@]12COC3(O)C(O)C1C(C)(C)CC[C@H]2O (stereo not given in full)	-10.3	
CC1CCC2C(C)(C)C3CC12CC[C@]3(C)O (stereo not given in full)	-9.46	
O=C1C=CC2=C3c4cc(O)c(O)cc4C[C@]3(O)COC2=C1	-25	
Nc1ncnc2c1[nH]c(=O)n2C1CC(O)C(CO)O1 (stereo not given)	-2.94	
COc1cc2ccc(=O)oc2c(OC)c1OC	-20.7	
COc1ccc2c(=O)ccoc2c1	-12.7	
COC(=O)CC1C(C)(C)C(=O)C2CC3C4=CC(=O)OC(c5ccoc5)[C@]4(C)CCC3[C@@]1(C)C2=O (stereo not given in full)		7.94 µM (active)
O=c1[nH]cnc2c1ncn2C1CC(O)C(CO)O1 (stereo not given)	-5.57	
O=C(O)/C=C/C=C/c1ccccc1	-15.2	
O=C1OC(C(O)CO)C(O)=C1O (stereo not given)	1.65	
O=C(O)c1cc2ccccc2[nH]1	-4.37	
Nc1ncnc2c1nc(Br)n2C1OC(CO)C(O)C1O (stereo not given)	-10.9	

target: Cytochrome P450 3A4 (Homo sapiens) (UniProt P08684); test: qHTS Assay for Activators of Cytochrome P450 3A4 (AID 885); conditions: recombinant CYP3A4, Luciferin-PPXE luminescence, 60 min; series mostly up to 57.1 µM; activity change, positive = activation: at the top concentration; note: nearly all actives have a fitted effect of over 65% in size
Summary of the method: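 Human CYP3A4 (20 nM) with Luciferin-PPXE at 25 uM (its KM) in 200 mM KPO4; 10 min compound preincubation, then NADPH regeneration and 60 min reaction at RT. Luciferin read by luminescence; normalized to 57 uM ketoconazole full inhibition.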

SMILES	activity change, positive = activation [%]
CS(C)(=O)=O	-44.4
COc1ccc(-c2coc3cc(OC)cc(OC)c3c2=O)cc1	-34.1
COc1ccc(C2COc3c(ccc(O)c3OC)C2)c(OC)c1O (stereo not given)	-58.2
COC(=O)c1c(C)cc(O)cc1O	-55.7
C=C1C([C@@]2(C)C(OC(C)=O)CC(=O)O[C@@](C)(COC(C)=O)C2CC(=O)OC)C(OC=O)C(OC(=O)C(O)C(C)CC)[C@]2(C)C(c3ccoc3)CC(=O)C12O (stereo not given in full)	-57.3
C=C1C(=O)OC2C1CC/C(C)=C/CCC1(C)OC21 (stereo not given)	-52.4
COc1ccc(-c2cc(=O)c3cc(OC)ccc3o2)cc1	-40.5
COc1cc(OC)c2c(=O)c(-c3ccccc3)c(C)oc2c1OC	-30.3
Cc1cc(O)cc(=O)o1	-32.2
COC1=CC(=O)C=C(OC)C1=O	-49.5
Cc1cc(=O)oc2cc(O)c(O)cc12	-34.2
CC1CC2C(C(O)C[C@]3(C)C2CC[C@]3(O)C(=O)CO)[C@]2(C)C=CC(=O)C=C12 (stereo not given in full)	-44.8
O=c1c2cc(O)c(O)cc2oc2cc(O)c(C3OC(CO)C(O)C(O)C3O)c(O)c12 (stereo not given)	-34.6
COC(=O)CC1[C@@]2(C)C[C@]34OC5(C)OC6(C7CC(=O)OC(c8ccoc8)[C@]7(C)CCC6(O5)[C@]13C)C(OC(C)=O)[C@]4(OC(C)=O)C2OC(C)=O (stereo not given in full)	-55.3
